Data published in PubChem BioAssay (Tox21).
Values joined by “and” are separate entries in the source; they are usually repeats but may differ in a detail not shown here. Identical values can stand only once. Results filed as inconclusive are left out. Where a call stands in place of a potency, no number is given. A structure can be active in one record and inactive in another. Active and inactive are the calls of the source. Unless noted, the call rests on the fitted dose curve; in most records, active means well fitted curve in the direction sought with a large enough effect in the repeat runs; inconclusive means weak or mixed curves; inactive means no such curve, though single readings can be large; an effect the other way counts as inactive or inconclusive.

Experiment: qHTS assay to identify small molecule antagonists of the estrogen related receptor (ERR) signaling pathway from Tox21 library (AID 1224848); further: nearly all actives have a fitted effect of over 50% in size
Details: ERR reporter cell line, luciferase antagonist mode, 18 h; series mostly up to 92.4 µM; activity, negative = inhibition: at the top concentration
Method in brief: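 Luminescent reporter read-out (ONE-Glo) from NTP's ERR cell line after 18 h treatment at 37 C with DMSO-dissolved Tox21 compounds; cells pre-plated 6 h beforehand at 2,000 per well.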
In the case of `CCO[Si](CCCNC(N)=O)(OCC)OCC`, the Potency was “inactive”.
In the case of `CN1CCOCC1`, the Potency was “inactive”.
For `COc1cc([C@H]2Oc3cc([C@H]4Oc5cc(O)cc(O)c5C(=O)[C@@H]4O)ccc3O[C@@H]2CO)ccc1O`, the “activity, negative = inhibition” value was 8.24% [at 42.5 µM] (inactive).
In the case of `Cc1ccc(S(=O)(=O)NCl)cc1`, the Potency was “inactive”.
In the case of `O=C(O)c1cc(=O)[nH]c(=O)[nH]1`, the Potency was “inactive”.
With `[O-]/[N+](=N\O)c1ccccc1` the Potency was “inactive”.
In the case of `C[C@]12C=CC(=O)C=C1CC[C@H]1[C@@H]3C[C@@H](O)[C@](O)(C(=O)CO)[C@@]3(C)C[C@H](O)[C@@]12F`, the Potency was “inactive”.
With `c1ccc2c(c1)ccc1ncccc12` the Potency was “inactive”.
With `FC(F)(F)C(Cl)Br` (stereo unspecified) the Potency was “inactive”.
With `CC(C)=CCO` the Potency was “inactive”.
For `CC(=O)Oc1c(C)c(C)c2c(c1C)CC[C@@](C)(CCC[C@H](C)CCC[C@H](C)CCCC(C)C)O2`, the Potency was “inactive”.
With `OCCNCCO` the Potency was “inactive”.
For `O=C1OC2(c3ccccc31)c1cc(I)c(O)c(I)c1Oc1c2cc(I)c(O)c1I`, the “activity, negative = inhibition” value was -13% [at 42.5 µM] (inactive).
For `Oc1c(Cl)ccc(Cl)c1Cl`, the Potency was “inactive”.
With `NCCOCCO` the Potency was “inactive”.
With `CCCCCC=O` the Potency was “inactive”.
With `O=C(O)CCCCCCCCCCCC(=O)O` the Potency was “inactive”.

Experiment: qHTS assay to identify small molecule agonists of the estrogen related receptor (ERR) signaling pathway from Tox21 library (AID 1224849; calls by dose curve; further: nearly all actives have a fitted effect of over 15% in size)
Details: ERR reporter cell line, ONE-Glo luciferase, 18 h; at 42.5 µM (top of the series)
Method in brief: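 Agonist signal is luciferase luminescence from an ERR reporter cell line treated 18 h at 37 C with DMSO-dissolved compounds, read 30 min after ONE-Glo addition at room temperature.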
With `COc1cc([C@H]2Oc3cc([C@H]4Oc5cc(O)cc(O)c5C(=O)[C@@H]4O)ccc3O[C@@H]2CO)ccc1O` the activity change, positive = activation was 4.78% (inactive).
With `C[C@]12C=CC(=O)C=C1CC[C@H]1[C@@H]3C[C@@H](O)[C@](O)(C(=O)CO)[C@@]3(C)C[C@H](O)[C@@]12F` the activity change, positive = activation was 2.12% (inactive).
With `FC(F)(F)C(Cl)Br` (stereo unspecified) the activity change, positive = activation was 6.22% (inactive).
For `CC(=O)Oc1c(C)c(C)c2c(c1C)CC[C@@](C)(CCC[C@H](C)CCC[C@H](C)CCCC(C)C)O2`, the activity change, positive = activation was 0% (inactive).
With `CC(=O)[C@@]1(O)CC[C@H]2[C@@H]3C[C@H](C)C4=CC(=O)C=C[C@]4(C)[C@@]3(F)[C@@H](O)C[C@@]21C` the activity change, positive = activation was -14.9% (inactive).
In the case of `O=C1OC2(c3ccccc31)c1cc(I)c(O)c(I)c1Oc1c2cc(I)c(O)c1I`, the activity change, positive = activation was -27.3% (inactive) and -18.3% (inactive) and -7.34% (inactive).

Same assay, conditions: ERR reporter cell line, ONE-Glo luciferase, 18 h; at 92.4 µM (top of the series)
With `CCO[Si](CCCNC(N)=O)(OCC)OCC` the activity change, positive = activation was 8.59% (inactive) and 5.1% (inactive).
In the case of `CN1CCOCC1`, the activity change, positive = activation was -10.1% (inactive) and 3.72% (inactive).
For `COc1cc([C@H]2Oc3cc([C@H]4Oc5cc(O)cc(O)c5C(=O)[C@@H]4O)ccc3O[C@@H]2CO)ccc1O`, the activity change, positive = activation was -26.2% (inactive).
In the case of `Cc1ccc(S(=O)(=O)NCl)cc1`, the activity change, positive = activation was 5.11% (inactive) and 6.95% (inactive).
In the case of `O=C(O)c1cc(=O)[nH]c(=O)[nH]1`, the activity change, positive = activation was 2.48% (inactive).
In the case of `[O-]/[N+](=N\O)c1ccccc1`, the activity change, positive = activation was 4.43% (inactive) and 12.7% (inactive).
In the case of `Cc1ccc(C(C)(C)C)c(O)c1`, the activity change, positive = activation was -17.4% (inactive) and -15.2% (inactive).
With `C[C@]12C=CC(=O)C=C1CC[C@H]1[C@@H]3C[C@@H](O)[C@](O)(C(=O)CO)[C@@]3(C)C[C@H](O)[C@@]12F` the activity change, positive = activation was -0.443% (inactive).
In the case of `c1ccc2c(c1)ccc1ncccc12`, the activity change, positive = activation was -5.44% (inactive).
In the case of `FC(F)(F)C(Cl)Br` (stereo unspecified), the activity change, positive = activation was 3.79% (inactive).
In the case of `CC(C)=CCO`, the activity change, positive = activation was -0.501% (inactive).
For `CC(=O)Oc1c(C)c(C)c2c(c1C)CC[C@@](C)(CCC[C@H](C)CCC[C@H](C)CCCC(C)C)O2`, the activity change, positive = activation was 5.86% (inactive).
For `CC(=O)[C@@]1(O)CC[C@H]2[C@@H]3C[C@H](C)C4=CC(=O)C=C[C@]4(C)[C@@]3(F)[C@@H](O)C[C@@]21C`, the activity change, positive = activation was -31% (inactive).
For `OCCNCCO`, the activity change, positive = activation was -2.22% (inactive) and 4.53% (inactive).
With `O=C1OC2(c3ccccc31)c1cc(I)c(O)c(I)c1Oc1c2cc(I)c(O)c1I` the activity change, positive = activation was -20.6% (inactive).
For `Oc1c(Cl)ccc(Cl)c1Cl`, the activity change, positive = activation was 1.41% (inactive) and -6.03% (inactive).
In the case of `NCCOCCO`, the activity change, positive = activation was -2.16% (inactive) and 1.44% (inactive).
In the case of `CCCCCC=O`, the activity change, positive = activation was 8.48% (inactive) and 5.45% (inactive).
With `O=C(O)CCCCCCCCCCCC(=O)O` the activity change, positive = activation was -2.27% (inactive).

Experiment: qHTS RealTime-Glo MT Cell Viability Assay in HepG2 cells - 24 hour (AID 1224867); further: nearly all actives have a fitted effect of over 50% in size; further: potency means the concentration at half of the fitted maximal effect
Details: RealTime-Glo luminescence; series mostly up to 76.8 µM; activity change, negative = cytotoxicity: at the top concentration
Method in brief: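 HepG2 cells were seeded at 600 cells/well together with NanoLuc luciferase and a cell-permeant prosubstrate, preincubated 5 h at 37 C/5% CO2, then pin-dosed with compounds in DMSO. Nonlytic luminescence from viable cells was read at each time point.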
With `CCC(Cc1c(I)cc(I)c(N)c1I)C(=O)O` (stereo unspecified) the Potency was “inactive”.
With `CCO[Si](CCCNC(N)=O)(OCC)OCC` the Potency was “inactive”.
For `CCCCCCCCCCC(CO)CCCCCCCC` (stereo unspecified), the Potency was “inactive”.
In the case of `CN1CCOCC1`, the Potency was “inactive”.
In the case of `CCCN1C=CN(C)C1`, the Potency was “inactive”.
With `Nc1cc([N+](=O)[O-])ccc1C(=O)O` the Potency was “inactive”.
In the case of `COc1cc([C@H]2Oc3cc([C@H]4Oc5cc(O)cc(O)c5C(=O)[C@@H]4O)ccc3O[C@@H]2CO)ccc1O`, the Potency was “inactive”.
With `Cc1ccc(S(=O)(=O)NCl)cc1` the Potency was “inactive”.
In the case of `O=C(O)c1cc(=O)[nH]c(=O)[nH]1`, the Potency was “inactive”.
With `[O-]/[N+](=N\O)c1ccccc1` the Potency was “inactive”.
In the case of `CC(=O)Nc1ccc2c(c1)Cc1cc(NC(C)=O)ccc1-2`, the Potency was “inactive”.
For `Cc1ccc(C(C)(C)C)c(O)c1`, the “activity change, negative = cytotoxicity” value was -7.79% (inactive).
In the case of `C[C@]12C=CC(=O)C=C1CC[C@H]1[C@@H]3C[C@@H](O)[C@](O)(C(=O)CO)[C@@]3(C)C[C@H](O)[C@@]12F`, the Potency was “inactive”.
In the case of `Cc1ccc2c(c1)C(=O)OC2=O`, the Potency was “inactive”.
For `c1ccc2c(c1)ccc1ncccc12`, the Potency was “inactive”.
In the case of `FC(F)(F)C(Cl)Br` (stereo unspecified), the Potency was “inactive”.
For `CC(C)=CCO`, the Potency was “inactive”.
For `CC(=O)Oc1c(C)c(C)c2c(c1C)CC[C@@](C)(CCC[C@H](C)CCC[C@H](C)CCCC(C)C)O2`, the Potency was “inactive”.
In the case of `CC(=O)[C@@]1(O)CC[C@H]2[C@@H]3C[C@H](C)C4=CC(=O)C=C[C@]4(C)[C@@]3(F)[C@@H](O)C[C@@]21C`, the Potency was “inactive”.
In the case of `Cc1ccc(C)c(O)c1`, the Potency was “inactive”.
In the case of `[Na+]`, the “activity change, negative = cytotoxicity” value was 0.201% (inactive).
With `C1COCCN1` the Potency was “inactive”.
In the case of `OCCNCCO`, the Potency was “inactive”.
With `COC(=O)c1ccc(C)cc1` the Potency was “inactive”.
For `CC(C)(C)c1cccc(C(C)(C)C)c1O`, the Potency was “inactive”.
With `O=C1OC2(c3ccccc31)c1cc(I)c(O)c(I)c1Oc1c2cc(I)c(O)c1I` the Potency was 39 µM (active) and 27.9 µM (active).
For `Oc1c(Cl)ccc(Cl)c1Cl`, the Potency was “inactive”.
In the case of `C=CN1CCCC1=O`, the Potency was “inactive”.
With `NCCOCCO` the Potency was “inactive”.
For `CCCOCCO`, the Potency was “inactive”.
For `CC1(C)C(C=C(Cl)Cl)C1C(=O)OCc1cccc(Oc2ccccc2)c1` (stereo unspecified), the Potency was “inactive”.
In the case of `Brc1nc2ccccc2s1`, the Potency was “inactive”.
For `CCCCCC=O`, the Potency was “inactive”.
For `CN(C)C`, the Potency was “inactive”.
For `c1ccc2c(c1)[nH]c1ccccc12`, the Potency was “inactive”.
In the case of `O=C(O)CCCCCCCCCCCC(=O)O`, the Potency was “inactive”.
With `NCCN` the Potency was “inactive and 38.9 µM (active)”.
In the case of `CC1(C)O[C@@H]2C[C@H]3[C@@H]4C[C@H](F)C5=CC(=O)C=C[C@]5(C)[C@@]4(F)[C@@H](O)C[C@]3(C)[C@]2(C(=O)CO)O1`, the Potency was “inactive”.
In the case of `CCCCCCC(C)O` (stereo unspecified), the Potency was “inactive”.
